Measured values published in paper PMC12820563, “FoxP3 forms a head-to-head dimer in vivo and stabilizes its multimerization on adjacent microsatellites”.
Over roughly 16,000 sequences, “rpm ratio (pull-down/input)” has its median near 0.94; the highest 2% begin near 1.7. The entries come from a sample that favours the highest values as a whole.

molecular target: T1, MBP-FoxP1dN (Mus musculus, UniProt P58462 326-579); test: PD-seq (MBP pull-down with sequencing); 20 mM Tris-HCl pH 7.5, 100 mM NaCl, 1.5 mM MgCl2, 0.4 uM protein, 0.1 uM dsDNA library, 30 min, room temperature, amylose pull-down; high values mean tight binding; conditions: protein: recombinant; tags: His6-MBP; chain copies: 2; dsDNA, one strand shown
T1 sequence: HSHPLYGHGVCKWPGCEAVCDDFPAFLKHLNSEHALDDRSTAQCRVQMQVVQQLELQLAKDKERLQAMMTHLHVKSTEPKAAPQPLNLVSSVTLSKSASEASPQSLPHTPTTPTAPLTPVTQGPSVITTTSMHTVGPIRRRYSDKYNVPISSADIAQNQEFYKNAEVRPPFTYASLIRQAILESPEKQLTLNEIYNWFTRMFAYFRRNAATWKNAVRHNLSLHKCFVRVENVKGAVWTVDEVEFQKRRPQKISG
In short: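 A degenerate double-stranded DNA library, filled in with Klenow, was added at 0.1 µM to 0.4 µM His6-MBP-tagged mouse FoxP3 or FoxP1 fragment lacking the N-terminus, expressed in E. coli. Incubation lasted 30 min at room temperature in Tris pH 7.5 buffer with NaCl and MgCl2, after which complexes were collected on amylose resin, washed three times, digested with proteinase K to free the DNA, barcoded by PCR and sequenced by Illumina. Binding is the pooled-replicate reads-per-million enrichment of pull-down over input.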

| Sequence | binding signal |
| --- | --- |
| GATGATTGTTCTCCCAGCTGATGAATTACTATTTTCGAGTAAACAAATTTTCCTAATCTTTCTGTTCAAGCGCCATCTAC | 2.29 RPM ratio (pull-down/input) |
| GATGATTGTTCTCCCAGCTGATGAATTCGCTGTATCGAGTAAACAAATTTTCCTAATCTTTCTGTTCAAGCGCCATCTAC | 1.04 RPM ratio (pull-down/input) |
| GATGATTGTTCTCCCAGCTGATGAATTTTGTTAGTCGAGTAAACAAATTTTCCTAATCTTTCTGTTCAAGCGCCATCTAC | 1.82 RPM ratio (pull-down/input) |
| GATGATTGTTCTCCCAGCTGATGAATTCTGTATTTCGAGTAAACAAATTTTCCTAATCTTTCTGTTCAAGCGCCATCTAC | 1.18 RPM ratio (pull-down/input) |
| GATGATTGTTCTCCCAGCTGATGAATTACAATTATCGAGTAAACAAATTTTCCTAATCTTTCTGTTCAAGCGCCATCTAC | 1.51 RPM ratio (pull-down/input) |
| GATGATTGTTCTCCCAGCTGATGAATTCAAGCCCTCGAGTAAACAAATTTTCCTAATCTTTCTGTTCAAGCGCCATCTAC | 0.749 RPM ratio (pull-down/input) |
| GATGATTGTTCTCCCAGCTGATGAATTGTTGGTTTCGAGTAAACAAATTTTCCTAATCTTTCTGTTCAAGCGCCATCTAC | 1.89 RPM ratio (pull-down/input) |
| GATGATTGTTCTCCCAGCTGATGAATTGCTATGTTCGAGTAAACAAATTTTCCTAATCTTTCTGTTCAAGCGCCATCTAC | 1.24 RPM ratio (pull-down/input) |
| GATGATTGTTCTCCCAGCTGATGAATTAGGTTCATCGAGTAAACAAATTTTCCTAATCTTTCTGTTCAAGCGCCATCTAC | 0.921 RPM ratio (pull-down/input) |
| GATGATTGTTCTCCCAGCTGATGAATTCCAAGGATCGAGTAAACAAATTTTCCTAATCTTTCTGTTCAAGCGCCATCTAC | 0.795 RPM ratio (pull-down/input) |
| GATGATTGTTCTCCCAGCTGATGAATTTGTTTAGTCGAGTAAACAAATTTTCCTAATCTTTCTGTTCAAGCGCCATCTAC | 2.24 RPM ratio (pull-down/input) |
| GATGATTGTTCTCCCAGCTGATGAATTCCTAACATCGAGTAAACAAATTTTCCTAATCTTTCTGTTCAAGCGCCATCTAC | 1.04 RPM ratio (pull-down/input) |
| GATGATTGTTCTCCCAGCTGATGAATTACTCCAATCGAGTAAACAAATTTTCCTAATCTTTCTGTTCAAGCGCCATCTAC | 1.1 RPM ratio (pull-down/input) |
| GATGATTGTTCTCCCAGCTGATGAATTTTTTGGGTCGAGTAAACAAATTTTCCTAATCTTTCTGTTCAAGCGCCATCTAC | 0.836 RPM ratio (pull-down/input) |
| GATGATTGTTCTCCCAGCTGATGAATTCCACAGTTCGAGTAAACAAATTTTCCTAATCTTTCTGTTCAAGCGCCATCTAC | 0.831 RPM ratio (pull-down/input) |
| GATGATTGTTCTCCCAGCTGATGAATTGTTGTGGTCGAGTAAACAAATTTTCCTAATCTTTCTGTTCAAGCGCCATCTAC | 2.1 RPM ratio (pull-down/input) |
| GATGATTGTTCTCCCAGCTGATGAATTTTATTGGTCGAGTAAACAAATTTTCCTAATCTTTCTGTTCAAGCGCCATCTAC | 1.74 RPM ratio (pull-down/input) |

| Sequence | binding signal |
| --- | --- |
| GATGATTGTTCTCCCAGCTGATGAATTATGATATTCGAGTAAACAAATTTTCCTAATCTTTCTGTTCAAGCGCCATCTAC | 1.24 RPM ratio (pull-down/input) |
| GATGATTGTTCTCCCAGCTGATGAATTCTTTTTGTCGAGTAAACAAATTTTCCTAATCTTTCTGTTCAAGCGCCATCTAC | 0.964 RPM ratio (pull-down/input) |
| GATGATTGTTCTCCCAGCTGATGAATTGATGATGTCGAGTAAACAAATTTTCCTAATCTTTCTGTTCAAGCGCCATCTAC | 1.39 RPM ratio (pull-down/input) |
| GATGATTGTTCTCCCAGCTGATGAATTTCCCACTTCGAGTAAACAAATTTTCCTAATCTTTCTGTTCAAGCGCCATCTAC | 0.889 RPM ratio (pull-down/input) |
| GATGATTGTTCTCCCAGCTGATGAATTTTATGACTCGAGTAAACAAATTTTCCTAATCTTTCTGTTCAAGCGCCATCTAC | 0.916 RPM ratio (pull-down/input) |
| GATGATTGTTCTCCCAGCTGATGAATTATACCTCTCGAGTAAACAAATTTTCCTAATCTTTCTGTTCAAGCGCCATCTAC | 0.896 RPM ratio (pull-down/input) |
| GATGATTGTTCTCCCAGCTGATGAATTTTACGTATCGAGTAAACAAATTTTCCTAATCTTTCTGTTCAAGCGCCATCTAC | 0.962 RPM ratio (pull-down/input) |
| GATGATTGTTCTCCCAGCTGATGAATTATTTGACTCGAGTAAACAAATTTTCCTAATCTTTCTGTTCAAGCGCCATCTAC | 1.07 RPM ratio (pull-down/input) |
| GATGATTGTTCTCCCAGCTGATGAATTGATTATTTCGAGTAAACAAATTTTCCTAATCTTTCTGTTCAAGCGCCATCTAC | 1.39 RPM ratio (pull-down/input) |
| GATGATTGTTCTCCCAGCTGATGAATTTGATTGATCGAGTAAACAAATTTTCCTAATCTTTCTGTTCAAGCGCCATCTAC | 1.1 RPM ratio (pull-down/input) |
| GATGATTGTTCTCCCAGCTGATGAATTGGGGCGGTCGAGTAAACAAATTTTCCTAATCTTTCTGTTCAAGCGCCATCTAC | 0.782 RPM ratio (pull-down/input) |
| GATGATTGTTCTCCCAGCTGATGAATTTTGATGGTCGAGTAAACAAATTTTCCTAATCTTTCTGTTCAAGCGCCATCTAC | 1.04 RPM ratio (pull-down/input) |
| GATGATTGTTCTCCCAGCTGATGAATTGTACCACTCGAGTAAACAAATTTTCCTAATCTTTCTGTTCAAGCGCCATCTAC | 0.996 RPM ratio (pull-down/input) |
| GATGATTGTTCTCCCAGCTGATGAATTACAAATGTCGAGTAAACAAATTTTCCTAATCTTTCTGTTCAAGCGCCATCTAC | 1.44 RPM ratio (pull-down/input) |
| GATGATTGTTCTCCCAGCTGATGAATTTTGTATGTCGAGTAAACAAATTTTCCTAATCTTTCTGTTCAAGCGCCATCTAC | 1.54 RPM ratio (pull-down/input) |
| GATGATTGTTCTCCCAGCTGATGAATTTCTGTCATCGAGTAAACAAATTTTCCTAATCTTTCTGTTCAAGCGCCATCTAC | 1.15 RPM ratio (pull-down/input) |
